The values that follow come from article PMC7862700, “An all-to-all approach to the identification of sequence-specific readers for epigenetic DNA modifications on cytosine”.

Assay in all cases: DAPPL (digital affinity profiling via proximity ligation, sequencing); 10 mM Tris-HCl pH 7.5, 50 mM NaCl, 1 mM DTT, 4% glycerol, room temperature, 30 min; GST-TFs on glutathione beads, 16-mer random dsDNA library, 0.1% formaldehyde crosslink after washing; high values mean tight binding
Holding throughout (details): protein: recombinant; tags: N-terminal GST; dsDNA, one strand shown

One assay concerns the target T1, FLI1 (Homo sapiens, UniProt Q01543 1-452).
T1 sequence: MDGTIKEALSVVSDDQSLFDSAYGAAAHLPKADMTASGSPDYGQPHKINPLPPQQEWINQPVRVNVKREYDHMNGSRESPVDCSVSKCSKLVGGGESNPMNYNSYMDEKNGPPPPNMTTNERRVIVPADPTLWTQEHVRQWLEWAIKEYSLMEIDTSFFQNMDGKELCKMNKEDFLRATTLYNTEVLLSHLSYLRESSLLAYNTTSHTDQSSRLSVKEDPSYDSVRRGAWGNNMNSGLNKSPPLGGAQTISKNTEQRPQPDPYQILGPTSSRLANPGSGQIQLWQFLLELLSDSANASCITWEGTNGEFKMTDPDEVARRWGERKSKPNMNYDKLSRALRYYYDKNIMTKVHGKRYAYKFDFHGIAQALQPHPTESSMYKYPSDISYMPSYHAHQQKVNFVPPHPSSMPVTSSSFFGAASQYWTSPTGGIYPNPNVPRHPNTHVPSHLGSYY
In short, it runs like this: (§1)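 Sequencing on an Illumina NextSeq500 followed washing, crosslinking with 0.1% formaldehyde, proximity ligation (BsaI/T4 ligase, 1 h, 37 °C) and PCR amplification of pools that had been incubated for 30 min at room temperature with 200 nmole of a random double-stranded 16-mer DNA library in Tris/NaCl/DTT/glycerol buffer. Each pool held DNA-barcoded human transcription factors, expressed in yeast as GST fusions and captured on glutathione beads, plus a tag-only sample. Binding signal is a hexamer's read frequency for a factor divided by its frequency in the tag-only sample.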

A further assay has as its target T2, ELK1 (Homo sapiens, UniProt P19419 1-428).
T2 sequence: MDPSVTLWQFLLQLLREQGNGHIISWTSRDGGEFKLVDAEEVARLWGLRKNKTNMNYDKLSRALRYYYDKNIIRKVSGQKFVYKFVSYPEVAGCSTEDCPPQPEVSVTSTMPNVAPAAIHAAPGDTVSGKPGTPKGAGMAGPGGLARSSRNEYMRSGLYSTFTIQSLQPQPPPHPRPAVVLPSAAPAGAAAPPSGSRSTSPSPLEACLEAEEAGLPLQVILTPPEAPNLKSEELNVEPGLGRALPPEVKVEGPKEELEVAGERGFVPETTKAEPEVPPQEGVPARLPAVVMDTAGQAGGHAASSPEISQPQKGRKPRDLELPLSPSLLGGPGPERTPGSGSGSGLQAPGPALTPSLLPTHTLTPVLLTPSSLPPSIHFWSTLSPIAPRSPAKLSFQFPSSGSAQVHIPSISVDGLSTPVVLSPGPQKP
An outline of the steps:
as §1

The next assay concerns the target T3, GABPA (Homo sapiens, UniProt Q06546 1-454).
T3 sequence: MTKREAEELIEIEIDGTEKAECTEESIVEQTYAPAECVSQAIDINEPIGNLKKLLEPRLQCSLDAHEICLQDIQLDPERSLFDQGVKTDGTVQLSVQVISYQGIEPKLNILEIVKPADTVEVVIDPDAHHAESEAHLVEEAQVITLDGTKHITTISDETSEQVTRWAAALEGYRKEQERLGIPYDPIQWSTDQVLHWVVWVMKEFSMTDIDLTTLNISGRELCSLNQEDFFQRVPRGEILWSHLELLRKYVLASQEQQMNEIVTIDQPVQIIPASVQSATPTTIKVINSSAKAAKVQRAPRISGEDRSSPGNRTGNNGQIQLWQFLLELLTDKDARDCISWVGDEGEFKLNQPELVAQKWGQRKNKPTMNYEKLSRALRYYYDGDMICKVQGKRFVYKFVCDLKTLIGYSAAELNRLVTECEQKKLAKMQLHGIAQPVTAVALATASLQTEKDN
In short, it runs like this:
as §1

A further assay has as its target T4, ERG (Homo sapiens, UniProt P11308 1-479).
T4 sequence: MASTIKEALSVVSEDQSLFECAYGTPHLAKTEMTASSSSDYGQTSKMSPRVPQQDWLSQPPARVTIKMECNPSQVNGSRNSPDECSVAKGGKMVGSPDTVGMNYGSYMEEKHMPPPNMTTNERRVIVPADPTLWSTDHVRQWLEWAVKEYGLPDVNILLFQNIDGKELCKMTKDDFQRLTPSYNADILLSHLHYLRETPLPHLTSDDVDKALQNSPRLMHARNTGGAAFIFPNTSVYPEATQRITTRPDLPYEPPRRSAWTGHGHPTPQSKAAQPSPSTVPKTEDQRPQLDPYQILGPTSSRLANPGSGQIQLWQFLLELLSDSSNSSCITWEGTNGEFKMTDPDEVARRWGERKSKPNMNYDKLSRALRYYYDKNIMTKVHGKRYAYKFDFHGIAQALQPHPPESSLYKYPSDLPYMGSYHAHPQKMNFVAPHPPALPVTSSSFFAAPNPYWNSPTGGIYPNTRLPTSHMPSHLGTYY
In short, it runs like this: as §1

In another assay the target is ELF1 (Homo sapiens, UniProt P32519 1-619). In short, it runs like this:
as §1

The next assay deals with SPI1 (Homo sapiens, UniProt P17947 1-270). An outline of the steps:
as §1

The next assay concerns the target SPIB (Homo sapiens, UniProt Q01892 1-262). An outline of the steps:
as §1

A further assay has as its target T5, ELK3 (Homo sapiens, UniProt P41970 1-407).
T5 sequence: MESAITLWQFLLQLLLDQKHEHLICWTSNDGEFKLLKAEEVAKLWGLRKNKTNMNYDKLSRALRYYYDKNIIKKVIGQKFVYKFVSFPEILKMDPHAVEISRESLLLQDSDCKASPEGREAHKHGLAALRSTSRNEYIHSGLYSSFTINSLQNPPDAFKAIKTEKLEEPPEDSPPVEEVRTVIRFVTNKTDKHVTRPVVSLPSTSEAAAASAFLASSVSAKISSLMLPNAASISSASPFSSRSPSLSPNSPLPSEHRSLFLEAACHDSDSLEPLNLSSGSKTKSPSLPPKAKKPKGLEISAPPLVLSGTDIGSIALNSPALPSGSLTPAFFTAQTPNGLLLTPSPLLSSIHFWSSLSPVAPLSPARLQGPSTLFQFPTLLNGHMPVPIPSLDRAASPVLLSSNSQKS
In short, it runs like this: as §1

A further assay addresses T6, FEV (Homo sapiens, UniProt Q99581 1-238).
T6 sequence: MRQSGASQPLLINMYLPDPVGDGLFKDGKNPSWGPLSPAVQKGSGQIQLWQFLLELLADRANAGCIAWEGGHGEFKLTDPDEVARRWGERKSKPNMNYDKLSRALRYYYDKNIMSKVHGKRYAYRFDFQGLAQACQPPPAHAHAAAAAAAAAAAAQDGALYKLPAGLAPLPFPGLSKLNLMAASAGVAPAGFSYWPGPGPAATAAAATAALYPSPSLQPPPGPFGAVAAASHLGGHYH
An outline of the steps:
as §1

A further assay addresses ETV5 (Homo sapiens, UniProt P41161 1-510). An outline of the steps:
as §1

Another assay concerns the target T7, SPIC (Homo sapiens, UniProt Q8N5J4 1-248).
T7 sequence: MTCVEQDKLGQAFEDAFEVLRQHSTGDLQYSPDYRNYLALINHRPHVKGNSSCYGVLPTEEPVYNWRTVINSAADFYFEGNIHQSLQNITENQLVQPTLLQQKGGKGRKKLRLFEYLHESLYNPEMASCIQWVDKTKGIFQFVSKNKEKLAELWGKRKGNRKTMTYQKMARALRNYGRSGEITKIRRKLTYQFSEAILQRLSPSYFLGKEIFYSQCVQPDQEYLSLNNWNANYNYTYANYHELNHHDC
An outline of the steps: as §1

Another assay concerns the target ELF4 (Homo sapiens, UniProt Q99607 1-663). In short, it runs like this: as §1
The next assay concerns the target T8, ELK4 (Homo sapiens, UniProt P28324-2 1-405).
T8 sequence: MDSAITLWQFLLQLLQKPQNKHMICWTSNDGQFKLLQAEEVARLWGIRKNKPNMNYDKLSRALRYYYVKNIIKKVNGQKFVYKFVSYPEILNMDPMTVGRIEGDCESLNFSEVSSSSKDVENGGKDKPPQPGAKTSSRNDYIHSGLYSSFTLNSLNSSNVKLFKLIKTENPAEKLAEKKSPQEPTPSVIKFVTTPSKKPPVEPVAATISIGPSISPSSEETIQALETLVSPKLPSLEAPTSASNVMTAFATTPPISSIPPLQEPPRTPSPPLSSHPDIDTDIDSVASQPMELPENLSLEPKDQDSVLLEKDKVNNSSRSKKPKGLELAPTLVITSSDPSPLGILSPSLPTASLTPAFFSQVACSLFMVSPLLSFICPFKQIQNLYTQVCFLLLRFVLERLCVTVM
In short, it runs like this: as §1

A further assay addresses T9, ETV2 (Homo sapiens, UniProt O00321 1-342).
T9 sequence: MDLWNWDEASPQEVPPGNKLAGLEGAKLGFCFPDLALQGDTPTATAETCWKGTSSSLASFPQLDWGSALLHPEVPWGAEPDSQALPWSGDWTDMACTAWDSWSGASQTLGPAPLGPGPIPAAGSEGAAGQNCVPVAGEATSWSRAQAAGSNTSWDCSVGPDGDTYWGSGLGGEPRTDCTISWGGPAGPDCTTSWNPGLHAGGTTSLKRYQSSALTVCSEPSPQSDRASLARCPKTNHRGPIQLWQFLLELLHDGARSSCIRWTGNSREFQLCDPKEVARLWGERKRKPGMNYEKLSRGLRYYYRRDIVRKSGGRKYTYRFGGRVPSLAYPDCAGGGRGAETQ
An outline of the steps: as §1

For a further assay, the target named is T10, ELF3 (Homo sapiens, UniProt P78545 1-371).
T10 sequence: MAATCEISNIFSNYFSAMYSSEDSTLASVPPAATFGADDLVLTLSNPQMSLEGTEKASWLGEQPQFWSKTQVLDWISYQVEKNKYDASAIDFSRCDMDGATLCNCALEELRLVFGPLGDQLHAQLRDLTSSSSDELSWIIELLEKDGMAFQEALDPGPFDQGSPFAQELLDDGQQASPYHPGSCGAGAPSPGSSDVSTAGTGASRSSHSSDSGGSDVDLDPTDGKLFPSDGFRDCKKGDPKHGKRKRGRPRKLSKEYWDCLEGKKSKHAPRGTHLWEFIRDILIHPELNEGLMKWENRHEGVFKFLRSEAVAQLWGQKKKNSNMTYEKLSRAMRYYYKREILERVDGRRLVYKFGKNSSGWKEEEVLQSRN
An outline of the steps:
as §1

In another assay the target is ETV1 (Homo sapiens, UniProt P50549 1-477). In short, it runs like this:
as §1

Chain of ELF1 (P32519 whole entry): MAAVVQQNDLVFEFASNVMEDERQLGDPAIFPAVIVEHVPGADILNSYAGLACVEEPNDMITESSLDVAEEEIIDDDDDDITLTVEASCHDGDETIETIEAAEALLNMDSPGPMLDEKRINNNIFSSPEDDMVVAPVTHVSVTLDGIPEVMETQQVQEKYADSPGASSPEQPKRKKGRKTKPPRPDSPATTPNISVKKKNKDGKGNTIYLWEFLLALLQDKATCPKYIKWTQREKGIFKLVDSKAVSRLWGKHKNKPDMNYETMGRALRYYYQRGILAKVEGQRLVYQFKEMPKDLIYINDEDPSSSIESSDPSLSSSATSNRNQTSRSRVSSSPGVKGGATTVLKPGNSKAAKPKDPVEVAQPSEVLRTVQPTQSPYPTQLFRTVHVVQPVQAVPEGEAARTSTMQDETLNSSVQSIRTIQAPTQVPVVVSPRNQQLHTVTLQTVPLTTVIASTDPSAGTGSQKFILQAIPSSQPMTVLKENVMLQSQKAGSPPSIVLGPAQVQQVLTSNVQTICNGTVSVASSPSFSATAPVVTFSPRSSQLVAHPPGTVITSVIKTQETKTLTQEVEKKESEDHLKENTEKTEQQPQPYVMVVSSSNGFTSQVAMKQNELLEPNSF
Chain of ELF4 (Q99607 whole entry): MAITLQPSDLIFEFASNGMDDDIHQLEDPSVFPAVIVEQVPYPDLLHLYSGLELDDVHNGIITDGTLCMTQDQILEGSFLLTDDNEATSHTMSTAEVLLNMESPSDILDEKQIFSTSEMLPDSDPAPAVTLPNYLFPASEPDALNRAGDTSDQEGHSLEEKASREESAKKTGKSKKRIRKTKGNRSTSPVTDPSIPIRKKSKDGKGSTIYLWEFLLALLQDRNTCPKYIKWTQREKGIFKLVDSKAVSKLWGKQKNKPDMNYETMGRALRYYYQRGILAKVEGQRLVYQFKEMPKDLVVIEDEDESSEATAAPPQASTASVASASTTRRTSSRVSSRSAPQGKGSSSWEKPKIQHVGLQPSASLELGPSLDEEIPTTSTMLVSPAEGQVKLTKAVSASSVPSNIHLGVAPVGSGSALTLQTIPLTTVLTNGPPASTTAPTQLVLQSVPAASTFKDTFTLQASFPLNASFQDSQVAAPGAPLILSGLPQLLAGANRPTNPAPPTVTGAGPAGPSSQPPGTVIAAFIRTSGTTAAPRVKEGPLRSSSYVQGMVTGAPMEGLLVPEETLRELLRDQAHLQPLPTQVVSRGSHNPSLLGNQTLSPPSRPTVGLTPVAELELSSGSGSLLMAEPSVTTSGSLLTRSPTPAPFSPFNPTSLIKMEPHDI
Chain of ETV5 (P41161 whole entry): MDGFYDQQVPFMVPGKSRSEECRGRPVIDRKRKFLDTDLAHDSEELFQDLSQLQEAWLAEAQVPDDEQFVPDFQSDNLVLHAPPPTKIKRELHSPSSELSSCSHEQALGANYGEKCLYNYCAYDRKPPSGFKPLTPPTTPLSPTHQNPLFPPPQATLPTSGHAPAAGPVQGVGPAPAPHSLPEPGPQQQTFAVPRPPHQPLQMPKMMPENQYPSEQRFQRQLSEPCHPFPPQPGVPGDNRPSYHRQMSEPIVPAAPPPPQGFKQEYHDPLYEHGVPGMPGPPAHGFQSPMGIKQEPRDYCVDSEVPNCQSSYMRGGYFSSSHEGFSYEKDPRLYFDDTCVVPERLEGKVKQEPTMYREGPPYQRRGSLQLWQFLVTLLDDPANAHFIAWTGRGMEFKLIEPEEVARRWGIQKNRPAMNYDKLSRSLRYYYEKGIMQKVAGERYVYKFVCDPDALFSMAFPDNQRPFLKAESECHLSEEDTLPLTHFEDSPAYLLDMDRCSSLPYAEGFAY
Chain of SPIB (Q01892 whole entry): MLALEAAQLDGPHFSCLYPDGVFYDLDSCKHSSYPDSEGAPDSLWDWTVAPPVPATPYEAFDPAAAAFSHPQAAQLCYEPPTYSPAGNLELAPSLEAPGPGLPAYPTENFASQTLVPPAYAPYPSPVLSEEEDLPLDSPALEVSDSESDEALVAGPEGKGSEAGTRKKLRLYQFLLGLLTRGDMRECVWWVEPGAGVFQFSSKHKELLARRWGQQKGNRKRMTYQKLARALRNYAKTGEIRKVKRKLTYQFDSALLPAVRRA
Chain of ETV1 (P50549 whole entry): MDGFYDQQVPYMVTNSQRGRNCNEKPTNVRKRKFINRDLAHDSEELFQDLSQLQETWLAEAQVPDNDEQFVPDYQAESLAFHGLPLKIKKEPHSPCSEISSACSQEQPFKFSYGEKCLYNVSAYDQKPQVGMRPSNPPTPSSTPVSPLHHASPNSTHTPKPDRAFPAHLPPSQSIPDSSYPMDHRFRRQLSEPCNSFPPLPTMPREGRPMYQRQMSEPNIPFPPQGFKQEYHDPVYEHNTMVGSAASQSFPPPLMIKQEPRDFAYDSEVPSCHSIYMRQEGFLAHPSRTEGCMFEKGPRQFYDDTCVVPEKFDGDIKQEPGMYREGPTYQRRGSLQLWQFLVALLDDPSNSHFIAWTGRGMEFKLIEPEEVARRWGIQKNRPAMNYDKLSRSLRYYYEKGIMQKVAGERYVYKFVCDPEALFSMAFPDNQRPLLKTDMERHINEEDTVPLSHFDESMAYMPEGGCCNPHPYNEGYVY

In the case of CCTGTG, the binding signal in the assay with FLI1 was 1.06 fold enrichment (6-mer frequency, TF over GST control); with ELK1, 1.24 fold enrichment (6-mer frequency, TF over GST control); with GABPA, 1.08 fold enrichment (6-mer frequency, TF over GST control); with ERG it was 1.21 fold enrichment (6-mer frequency, TF over GST control); with ELF1 it was 1.11 fold enrichment (6-mer frequency, TF over GST control); with SPI1, 1.04 fold enrichment (6-mer frequency, TF over GST control). Further, the binding signal was 1.18 fold enrichment (6-mer frequency, TF over GST control) with SPIB; 1.01 fold enrichment (6-mer frequency, TF over GST control) with ELK3; 1.11 fold enrichment (6-mer frequency, TF over GST control) with FEV; 1.07 fold enrichment (6-mer frequency, TF over GST control) with ETV5; 1.32 fold enrichment (6-mer frequency, TF over GST control) with SPIC; 1.11 fold enrichment (6-mer frequency, TF over GST control) with ELF4. Also, the binding signal with ELK4 was 1.22 fold enrichment (6-mer frequency, TF over GST control); with ETV2 it was 1.11 fold enrichment (6-mer frequency, TF over GST control); with ELF3, 1 fold enrichment (6-mer frequency, TF over GST control); in the assay with ETV1, 1.12 fold enrichment (6-mer frequency, TF over GST control).
